Results filed as inconclusive are left out. A call without a number means that no potency is given here. Calls of active or inactive are those of the source. Calls follow the shape of the dose curve; as a rule, active = well fitted cell-killing curve with a large enough effect; inconclusive = small, poorly fitted or top-dose-only effect, or effect the other way; inactive = no such curve, though single readings can be large or run the other way.
Test: Quantitative High-Throughput drug screen in 47 multiple myeloma cell lines against the NCATS MIPE library collection: LP1_DSMZ cell viability assay (AID 1918982); also: nearly all actives have a fitted effect of over 35% in size
Settings: LP1 myeloma viability, CellTiter-Glo ATP luminescence, 48 h; series mostly up to 45.8 µM
Method in brief: (§1)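 Cells were exposed to library compounds for 48 hours, after which ATP was measured by CellTiter-Glo. Signal was taken as median relative luminescence units.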
Potency is read from the fitted curve at half-maximal effect.

Which Potency does the source give for `CNC(=O)c1ccccc1Sc1ccc2c(C=Cc3ccccn3)n[nH]c2c1` here?
Its Potency is 23.5 µM (active).

Which Potency does the source give for `CCC(CC)[C@H](NC(C)=O)[C@@H]1[C@H](O)[C@@H](C(=O)O)C[C@@H]1N=C(N)N` here?
Its Potency is “inactive”.

For `CO[C@H]1C(=O)[C@]2(C)[C@@H](OC)C[C@H]3OC[C@@]3(OC(C)=O)[C@H]2[C@H](OC(=O)c2ccccc2)[C@]2(O)C[C@H](OC(=O)[C@H](O)[C@@H](NC(=O)OC(C)(C)C)c3ccccc3)C(C)=C1C2(C)C`, which Potency is on record?
The Potency was “inactive”.

For `C[C@@H]1CCN(C(=O)CC#N)C[C@H]1N(C)c1ncnc2[nH]ccc12`, which Potency is on record?
The Potency was “inactive”.

For `NC1CCC(Nc2nc(Nc3ccc(C(=O)N4CCCCC4)cc3)c3ncn(-c4cccc(F)c4)c3n2)CC1` (configuration not stated), which Potency is on record?
Its Potency is “inactive”.

With `CN(C)Cc1ccc(-c2nc3cccc4c3n2CCNC4=O)cc1` as the molecule, how does the Potency read?
The Potency was 23.5 µM (active).

For `COc1cc(NC(=O)c2ccc(-c3ccc(Cl)cc3)o2)cc(OC)c1`, which Potency is on record?
The Potency was “inactive”.

With `CC(C)n1cnc2c(NCCCCCCNC(=O)OC(C)(C)C)nc(NCCO)nc21` as the molecule, how does the Potency read?
Its Potency is 18.7 µM (active).

Which Potency does the source give for `O=C(O)c1ccccc1C(=O)Nc1ccc(-c2ccccc2)cc1` here?
The Potency was “inactive”.

With `Cc1ccc(C(C)(O)c2nc3ccccc3s2)c(C)c1` (configuration not stated) as the molecule, how does the Potency read?
Its Potency is “inactive”.

Which Potency does the source give for `NC(CO)(CO)CCc1ccc(Sc2cccc(OCc3ccccc3)c2)cc1Cl` here?
Its Potency is 20.9 µM (active).

Test: Quantitative High-Throughput drug screen in 47 multiple myeloma cell lines against the NCATS MIPE library collection: KMS28PE_JCRB cell viability assay (AID 1918983); also: nearly all actives have a fitted effect of over 35% in size
Settings: KMS28PE multiple myeloma viability, CellTiter-Glo ATP, 48 h; series mostly up to 45.8 µM
Method in brief: as §1

Which Potency does the source give for `CC[C@H]1OC(=O)[C@H](C)[C@@H](O[C@H]2C[C@@](C)(OC)[C@@H](O)[C@H](C)O2)[C@H](C)[C@@H](O[C@@H]2O[C@H](C)C[C@H](N(C)C)[C@@H]2O)[C@](C)(O)C[C@@H](C)CN(C)[C@H](C)[C@@H](O)[C@]1(C)O` here?
The Potency was “inactive”.

With `CC(=O)Nc1ccc([C@H](C)C(=O)Nc2ncc(C(C)C)s2)cc1` as the molecule, how does the Potency read?
Its Potency is 7.43 µM (active).

Which Potency does the source give for `CC(C(=O)O)c1ccc(-c2ccccc2)c(F)c1` (configuration not stated) here?
Its Potency is “inactive”.

With `CN1C[C@H]2c3ccccc3Oc3ccc(Cl)cc3[C@@H]2C1` as the molecule, how does the Potency read?
The Potency was “inactive”.

For `CCn1cc(C(=O)O)c(=O)c2ccc(C)nc21`, which Potency is on record?
The Potency was “inactive”.

Which Potency does the source give for `CC1(C)CCC[C@@]2(C)[C@@H]1CC[C@@]1(C)OC(=O)C[C@H]21` here?
Its Potency is “inactive”.

With `CNC(=O)c1ccccc1Sc1ccc2c(C=Cc3ccccn3)n[nH]c2c1` as the molecule, how does the Potency read?
Its Potency is 5.26 µM (active).

With `NC(=O)c1ccc2nc(-c3ccc(Oc4ccc(Cl)cc4)cc3)[nH]c2c1` as the molecule, how does the Potency read?
Its Potency is “inactive”.

Which Potency does the source give for `CC1(C)S[C@H]2[C@H](NC(=O)[C@@H](N)c3ccc(O)cc3)C(=O)N2[C@@H]1C(=O)O` here?
Its Potency is 18.7 µM (active).

With `CS(=O)c1ccc(-c2nc(-c3ccc(F)cc3)c(-c3ccncc3)[nH]2)cc1` (configuration not stated) as the molecule, how does the Potency read?
Its Potency is “inactive”.

For `CCC(=O)NC[C@H](Cc1ccc(OCCc2nc(-c3ccccc3)oc2C)cc1)NC(C)=CC(=O)c1ccc(C(F)(F)F)cc1`, which Potency is on record?
Its Potency is 23.5 µM (active).

With `CCC(CC)[C@H](NC(C)=O)[C@@H]1[C@H](O)[C@@H](C(=O)O)C[C@@H]1N=C(N)N` as the molecule, how does the Potency read?
The Potency was “inactive”.

With `COc1ccc2cccc(CCNC(C)=O)c2c1` as the molecule, how does the Potency read?
Its Potency is “inactive”.

For `CCNc1cc(NC2CCC(O)CC2)nc(Nc2ccc3c(ccn3Cc3ccccc3)c2)n1` (configuration not stated), which Potency is on record?
The Potency was 23.5 µM (active).

For `C[C@@H]1CCN(C(=O)CC#N)C[C@H]1N(C)c1ncnc2[nH]ccc12`, which Potency is on record?
The Potency was “inactive”.

With `CC(C)n1cnc2c(NCCCCCCNC(=O)OC(C)(C)C)nc(NCCO)nc21` as the molecule, how does the Potency read?
Its Potency is 18.7 µM (active).

Which Potency does the source give for `O=C(O)c1ccccc1C(=O)Nc1ccc(-c2ccccc2)cc1` here?
The Potency was “inactive”.

Which Potency does the source give for `O=C(O)[C@H]1O[C@H](Oc2cc3oc(-c4ccccc4)cc(=O)c3c(O)c2O)[C@H](O)[C@@H](O)[C@H]1O` here?
Its Potency is 16.6 µM (active).

Test: Quantitative High-Throughput drug screen in 47 multiple myeloma cell lines against the NCATS MIPE library collection: L363_DSMZ cell viability assay (AID 1918984); also: nearly all actives have a fitted effect of over 40% in size
Settings: L363 myeloma viability, CellTiter-Glo ATP luminescence, 48 h; series mostly up to 45.8 µM
Method in brief: as §1

For `CCS(=O)(=O)N1CC(CC#N)(n2cc(-c3ncnc4[nH]ccc34)cn2)C1`, which Potency is on record?
Its Potency is “inactive”.

With `O=c1cc(-c2ccccc2)oc2cc(O)c(O)c(O)c12` as the molecule, how does the Potency read?
The Potency was “inactive”.

Which Potency does the source give for `C[C@H](NC(=O)C(=O)Nc1ccccc1C(C)(C)C)C(=O)N[C@@H](CC(=O)O)C(=O)COc1c(F)c(F)cc(F)c1F` here?
Its Potency is 0.833 µM (active).

Which Potency does the source give for `CCn1cc(C(=O)O)c(=O)c2ccc(C)nc21` here?
The Potency was “inactive”.

With `CN1CCN(CCOc2cc(OC3CCOCC3)c3c(Nc4c(Cl)ccc5c4OCO5)ncnc3c2)CC1` as the molecule, how does the Potency read?
The Potency was 14.8 µM (active).

Which Potency does the source give for `CC1(C)S[C@H]2[C@H](NC(=O)[C@@H](N)c3ccc(O)cc3)C(=O)N2[C@@H]1C(=O)O` here?
Its Potency is 2.64 µM (active).

With `CS(=O)c1ccc(-c2nc(-c3ccc(F)cc3)c(-c3ccncc3)[nH]2)cc1` (configuration not stated) as the molecule, how does the Potency read?
Its Potency is 24.1 µM (active).

Which Potency does the source give for `NC[C@@H]1O[C@@H](O[C@H]2[C@@H](O)[C@H](O[C@@H]3[C@@H](O)[C@@H](N)C[C@H](N)[C@H]3O[C@H]3O[C@H](CN)[C@@H](O)[C@@H](O)[C@H]3N)O[C@H]2CO)[C@H](N)[C@@H](O)[C@@H]1O` here?
The Potency was “inactive”.

Which Potency does the source give for `CCC(CC)[C@H](NC(C)=O)[C@@H]1[C@H](O)[C@@H](C(=O)O)C[C@@H]1N=C(N)N` here?
Its Potency is “inactive”.

Which Potency does the source give for `COc1ccc2cccc(CCNC(C)=O)c2c1` here?
The Potency was “inactive”.

Which Potency does the source give for `NC1CCC(Nc2nc(Nc3ccc(C(=O)N4CCCCC4)cc3)c3ncn(-c4cccc(F)c4)c3n2)CC1` (configuration not stated) here?
Its Potency is “inactive”.

For `CN(C)Cc1ccc(-c2nc3cccc4c3n2CCNC4=O)cc1`, which Potency is on record?
The Potency was 18.7 µM (active).

Which Potency does the source give for `CC(C)C[C@H](CC(=O)O)C(=O)N[C@@H](Cc1c[nH]c2ccccc12)C(=O)N[C@@H](C)c1ccccc1` here?
Its Potency is “inactive”.

Which Potency does the source give for `CO[C@H]1C=CO[C@@]2(C)Oc3c(C)c(O)c4c(O)c(c5c(c4c3C2=O)NC2(CCN(CC(C)C)CC2)N=5)=NC(=O)C(C)=CC=C[C@H](C)[C@H](O)[C@@H](C)[C@@H](O)[C@@H](C)[C@H](OC(C)=O)[C@H]1C` here?
The Potency was “inactive”.

Which Potency does the source give for `O=C(O)c1ccccc1C(=O)Nc1ccc(-c2ccccc2)cc1` here?
Its Potency is “inactive”.

Which Potency does the source give for `Cc1ccc(C(C)(O)c2nc3ccccc3s2)c(C)c1` (configuration not stated) here?
The Potency was “inactive”.

For `NC(CO)(CO)CCc1ccc(Sc2cccc(OCc3ccccc3)c2)cc1Cl`, which Potency is on record?
Its Potency is 10.5 µM (active).

For `O=C(O)[C@H]1O[C@H](Oc2cc3oc(-c4ccccc4)cc(=O)c3c(O)c2O)[C@H](O)[C@@H](O)[C@H]1O`, which Potency is on record?
The Potency was “inactive”.
